The nature of experiment [1]: qHTS assay for small molecule agonists of the p53 signaling pathway (AID 651631; calls by dose curve; further: nearly all actives have a fitted effect of over 15% in size; further: potency means the concentration at half of the fitted maximal effect). A digest of the protocol:
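Readout was fluorescence from the LiveBLAzer FRET substrate, applied for 2 h at room temperature after 16 h compound exposure at 37 °C. Cells were the p53RE-bla HCT-116 line, with beta-lactamase driven by p53 response elements.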

Experiment [2] is described as follows: qHTS assay for small molecules that induce genotoxicity in human embryonic kidney cells expressing luciferase-tagged ATAD5 (AID 651632). Further: nearly all actives have a fitted effect of over 15% in size. A digest of the protocol: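 DMSO vehicle served as the control. HEK293T reporter cells, 16 hr at 37C, then 30 min Amplite at room temperature; ATAD5 induction is measured as luciferase activity.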
In general terms: Quantitative high-throughput screening tests each substance at several concentrations.

Experiment [3] in a line: qHTS assay for small molecule agonists of the p53 signaling pathway - cell viability (AID 651633; calls by dose curve; further: nearly all actives have a fitted effect of over 30% in size; further: potency means the concentration at half of the fitted maximal effect). Summed up: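 Viability counter-read: CellTiter-Glo luminescence (30 min, room temperature) in the same p53RE-bla plates. These plates had been exposed to compounds for 16 h at 37 C.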
The nature of experiment [4]: qHTS assay for small molecules that induce genotoxicity in human embryonic kidney cells expressing luciferase-tagged ATAD5 - cell viability (AID 651634; calls by dose curve; further: nearly all actives have a fitted effect of over 25% in size; further: potency means the concentration at half of the fitted maximal effect). A digest of the protocol:
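Here HEK293T cells with the ATAD5 luciferase reporter are incubated with test compounds for 15.5 hr, and cytotoxicity is then gauged by measuring protease activity in live cells using fluorescence.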

The nature of experiment [5]: qHTS assay for small molecule disruptors of the mitochondrial membrane potential - cell viability (AID 720634; calls by dose curve;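 further: human HepG2 liver cancer cells; series mostly up to about 83 µM; nearly all actives have a fitted effect of over 20% in size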). Summed up: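 Viability of HepG2 cells is scored from ATP content by luminescence; cells are exposed to compound for 1 hr at 37 C and 5% CO2, then dosed with m-MPI dye before the CellTiter-Glo reagent.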
Experiment [6] is described as follows: qHTS assay for small molecule disruptors of the mitochondrial membrane potential (AID 720635). Further: potency means the concentration at half of the fitted maximal effect. Summed up:
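Mitochondrial membrane potential tracked with Mito-MPS dye, red aggregates (ex 540/em 590 nm) against green monomers (ex 490/em 535 nm). Compound treatment 1 hr at 37C, dye 30 min in HepG2.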

Experiment [7] can be described thus: qHTS assay to test for compound auto fluorescence at 590 nm (red) in HepG2 cells (AID 720674). A digest of the protocol: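 Red autofluorescence (Ex/Em 540/590 nm, Rose Bengal sodium equivalents) was measured in HepG2 cells, 2,000 per well in MEM plus 10% FBS, plated overnight at 37 C. Readings were taken 1 hr after adding 23 nL compound or DMSO, at 37 C and 5% CO2.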

The nature of experiment [8]: qHTS assay to test for compound auto fluorescence at 535 nm (green) in HepG2 cells (AID 720675).
A short description of experiment [9]: qHTS assay to test for compound auto fluorescence at 460 nm (blue) in HEK293 cells (AID 720678). Summed up: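 HEK293, 2,000 cells/well, 10% dialyzed FBS; attach 4-5 hr 37C; pin compound or DMSO; o/n 37C/5% CO2; fluorescence 405/460 nm; triamterene-equivalent units.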
The nature of experiment [10]: qHTS assay to test for compound auto fluorescence at 590 nm (red) in HEK293 cells (AID 720679). A digest of the protocol: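 Intensity at 540nm excitation and 590nm emission is reported as Rose Bengal sodium-equivalent autofluorescence. Measurements followed overnight exposure (37C, 5% CO2) of HEK293 cells, 2,000 per well, to 23 nL compound.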

Here are results for 23 compounds from PubChem BioAssay (Tox21).

“And” between values parts separate entries of the source, which are not always exact repeats. Equal values may be shown once. Inconclusive results are not listed. The source holds several records for some structures; these can differ, active in one and inactive in another. The source made the active and inactive calls. Unless noted, the call rests on the fitted dose curve; in most records, active means well fitted curve in the direction sought with a large enough effect in the repeat runs; inconclusive means weak or mixed curves; inactive means no such curve, though single readings can be large; an effect the other way counts as inactive or inconclusive.

In the case of `O=C(O)c1cc(=O)[nH]c(=O)[nH]1`, the Potency entry in experiment [1], in [2], in [3], in experiment [4], in [5] and in experiment [6] was “inactive” each time. Further, the Potency result in [7] and in experiment [8] was “inactive” each time. In addition, the result in experiment [9] was inactive.

In the case of `CCO[Si](CCCNC(N)=O)(OCC)OCC`, the Potency result in experiment [1], in [2], in experiment [3], in experiment [4], in [5] and in experiment [6] was “inactive” throughout. Further, the Potency entry in [7], in [8] and in experiment [10] was “inactive” each time. Further, in [9], the outcome was inactive.

With `COc1ccc(C(=O)c2ccccc2O)c(O)c1`, the Potency result in experiment [1], in experiment [2], in [3], in experiment [4], in [5] and in [7] was “inactive” in each case. Moreover, the Potency entry in experiment [8] and in [10] was “inactive” each time. Also, the Potency in [6] is 8.04 µM (active) and 8.61 µM (active). The compound was called inactive in experiment [9].

Consider `CCCCCCCCCCCCO`, for which the Potency entry in experiment [1], in experiment [2], in experiment [3], in experiment [4], in experiment [5] and in [6] was “inactive” in each case. For the same compound, the Potency entry in [7] and in [8] was “inactive” throughout. Also, in [9], the outcome was inactive.

On to `NCCS(=O)(=O)O`, for which the Potency result in experiment [1], in [2], in experiment [3], in [4], in [5] and in [7] was “inactive” each time. Moreover, the Potency result in experiment [8] and in experiment [10] was “inactive” in each case. Moreover, the Potency result in experiment [6] was “inactive and 7.13 µM (active)”. The outcome in experiment [9] was inactive.

Take `Cc1ccc(S(=O)(=O)O)cc1C`: the Potency entry in experiment [1], in experiment [2], in experiment [3], in experiment [4], in experiment [5] and in experiment [6] was “inactive” throughout. For the same compound, the Potency entry in experiment [7], in experiment [8] and in experiment [10] was “inactive” in each case. The compound was classed as inactive in experiment [9].

As for `Cc1ccc(C(C)(C)C)cc1`, the Potency result in [1], in [2], in experiment [3], in experiment [4], in experiment [5] and in experiment [6] was “inactive” throughout. Further, the Potency entry in experiment [7], in experiment [8] and in experiment [10] was “inactive” each time. Moreover, in [9], the outcome was inactive.

With `CC(C)(Oc1ccc(Cl)cc1)C(=O)O`, the Potency entry in [1], in experiment [2], in experiment [3], in experiment [4], in experiment [5] and in [6] was “inactive” in each case. Further, the Potency entry in experiment [7] and in experiment [8] was “inactive” each time. Also, the result in experiment [9] was inactive.

Take `Nc1ccc(O)c(N)c1`: the Potency result in experiment [1], in [2], in [3], in experiment [5], in [7] and in experiment [8] was “inactive” in each case. For the same compound, the Potency is 54.1 µM (active) and 61.1 µM (active) in experiment [4]; 10.8 µM (active) and 4.86 µM (active) in experiment [6]. For the same compound, in experiment [9], the compound was called inactive.

For the compound `O=S1(=O)CCCO1`, the Potency result in experiment [1], in [2], in experiment [3], in [4], in experiment [5] and in experiment [6] was “inactive” throughout. Moreover, the Potency result in experiment [7], in experiment [8] and in [10] was “inactive” in each case. The compound was called inactive in [9].

With `CCCCCCCC/C=C\CCCCCCCC(=O)O`, the Potency result in [1], in experiment [2], in experiment [3], in experiment [4], in [5] and in experiment [6] was “inactive” each time. The Potency entry in [7], in [8] and in [10] was “inactive” throughout. In [9], the call was inactive.

Regarding `Cc1ccc(C)c(O)c1`, the Potency entry in [1], in [2], in experiment [3], in experiment [4], in experiment [5] and in experiment [6] was “inactive” each time. Moreover, the Potency entry in [7] and in experiment [8] was “inactive” throughout. The call in experiment [9] was inactive.

`Clc1ccc(Sc2cc(Cl)c(Cl)cc2Cl)cc1`: the Potency result in experiment [1], in [2], in experiment [3], in experiment [4], in experiment [5] and in [7] was “inactive” throughout. The Potency entry in experiment [8] and in experiment [10] was “inactive” in each case. Also, the Potency in experiment [6] was 1.68 µM (active) and 864 nM (active). For the same compound, the compound was called inactive in experiment [9].

As to `CC(=O)Oc1ccc(C(c2ccc(OC(C)=O)cc2)c2ccccn2)cc1`, the Potency in [1] was 944 nM (active) and 271 nM (active); in [3], 668 nM (active) and 483 nM (active); in [6], 6.68 µM (active) and 21.6 µM (active). The Potency entry in [2], in [4], in experiment [5], in experiment [7] and in [8] was “inactive” throughout. The compound was classed as inactive in experiment [9].

In the case of `CC(C)=CCO`, the Potency result in [1], in [2], in experiment [3], in experiment [4], in experiment [5] and in experiment [6] was “inactive” each time. For the same compound, the Potency result in experiment [7], in experiment [8] and in experiment [10] was “inactive” in each case. Moreover, the result in experiment [9] was inactive.

On to `CNC[C@H](O)c1ccc(O)c(O)c1`, for which the Potency result in experiment [1], in experiment [2], in experiment [3], in [4], in experiment [5] and in experiment [6] was “inactive” throughout. Further, the Potency entry in experiment [7], in [8] and in experiment [10] was “inactive” in each case. Moreover, the compound was called inactive in [9].

For `O=[Se](O)O`, the Potency in experiment [1] is 24.4 µM (active) and inactive; in experiment [4] it was 687 nM (active); in [6], 8.64 µM (active) and inactive. In addition, the Potency entry in [2], in [3], in experiment [5], in [7] and in [10] was “inactive” throughout. The compound was classed as inactive in experiment [9].

As for `COCCOCCOCCO`, the Potency result in experiment [1], in experiment [2], in [3], in experiment [4], in [7] and in experiment [10] was “inactive” each time. Besides, the call in experiment [9] was inactive.

Turning to `Oc1c(Cl)ccc(Cl)c1Cl`, the Potency result in experiment [1], in experiment [2], in experiment [3], in experiment [4], in experiment [7] and in experiment [8] was “inactive” in each case. Moreover, the Potency entry in [10] is “inactive”. In experiment [6], the Potency is 4.32 µM (active) and 61.1 µM (active). Further, the compound was called inactive in [9].

`Nc1cc(Cl)c(N)c(Cl)c1`: the Potency entry in experiment [1], in [2], in experiment [3], in experiment [4], in experiment [5] and in experiment [7] was “inactive” each time. Further, in [9], the call was inactive.

As to `CC(C)[N+](C)(CCOC(=O)C1c2ccccc2Oc2ccccc21)C(C)C`, the Potency entry in [1], in [2], in experiment [3], in experiment [4], in experiment [5] and in experiment [6] was “inactive” each time. The Potency result in experiment [7] is “inactive”. For the same compound, in experiment [9], the compound was called inactive.

As for `c1ccc2cc3ccccc3cc2c1`, the Potency result in experiment [1], in experiment [2], in experiment [3], in [4], in [5] and in experiment [7] was “inactive” in each case. The Potency entry in [10] was “inactive”. Further, in experiment [6], the Potency was 5.01 µM (active) and 34.4 µM (active). Moreover, in [9], the compound was classed as inactive.

Regarding `Brc1nc2ccccc2s1`, the Potency result in [1], in [2], in [3], in [4], in experiment [5] and in experiment [6] was “inactive” in each case. Besides, the Potency result in [7] and in experiment [10] was “inactive” in each case. Besides, the call in [9] was inactive.
